# Where a name gives a salt, the structure may show the parent alone. Screen size: about 5,800 compounds; about 620 (11%) showed activity. This is one part of a sample in which actives are shown more often than they occur. Values without a mark were called inactive.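 The calls were made as follows: active = score above a cut-off or among the top three wells of a plate; in these data no inactive exceeds 0.85.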
# Test system: primary human hepatic stellate cells (donor 1)
# Test: scaled lipid accumulation score (0 = DMSO-like, 1 = nortriptyline-like); higher = stronger HSC inactivation (lipid re-accumulation), active = hit call of the paper
# Conditions: 48 h
# [1] = library stock concentration: 10 mM
# [2] = library stock concentration: 100 uM
# [3] = library stock concentration: 1 mM
structure (smiles),measurement,setting,value
NC(=O)C[S@@+]([O-])C(c1ccccc1)c1ccccc1,scaled lipid accumulation score,[1],≤ 0
CCCCC[C@@H](/C=C/C=C\C/C=C\C/C=C\CCCC(=O)O)OO,scaled lipid accumulation score,[2],≤ -0.01
CCCCC/C=C\C/C=C\C/C=C\C/C=C\CCCC(=O)Nc1cccc(O)c1 [N-(3-hydroxyphenyl)-Arachidonoyl amide],scaled lipid accumulation score,[3],0.053
CCN(CC)CCOC(=O)C(O)(c1ccccc1)c1ccccc1,scaled lipid accumulation score,[1],≤ 0
CCCCC/C=C\C/C=C\C/C=C\C/C=C\CCCC(=O)NCCF [Arachidonoyl-2'-Fluoroethylamide],scaled lipid accumulation score,[3],≤ 0
CCCN1CCc2cccc3c2[C@H]1Cc1ccc(O)c(O)c1-3 [R(-)-Propylnorapomorphine hydrochloride],scaled lipid accumulation score,[1],≤ -0.038
"CCCCCCCCCC(=O)OC[C@H](COP(=O)([O-])OCC[N+](C)(C)C)OC(=O)CCCCCCCCC [1,2-Didecanoyl PC]",scaled lipid accumulation score,[3],≤ 0
c1ccc2sc(C3(N4CCCCC4)CCCCC3)cc2c1 [BTCP maleate],scaled lipid accumulation score,[1],0.248
c1ccc2sc(C3(N4CCCCC4)CCCCC3)cc2c1 [BTCP hydrochloride],scaled lipid accumulation score,[1],0.74
S=C=Nc1cccc(C2(N3CCCCC3)CCCCC2)c1 [Metaphit],scaled lipid accumulation score,[1],0.949 (active)
COC(=O)[C@@H](N)CCCNC(=N)N[N+](=O)[O-] [NG-Nitro-L-arginine methyl ester hydrochloride],scaled lipid accumulation score,[1],0.047
COC(=O)[C@@H](N)CCCNC(=N)N[N+](=O)[O-] [L-NAME hydrochloride],scaled lipid accumulation score,[1],≤ 0
COC(=O)[C@@H](N)CCCNC(=N)N[N+](=O)[O-],scaled lipid accumulation score,library stock concentration: 21.4 mM,≤ -0.012
COC(=O)[C@@H](N)CCCNC(=N)N[N+](=O)[O-] [L-NAME (hydrochloride)],scaled lipid accumulation score,[3],≤ 0
"c1cc2ccsc2c(N2CCNCC2)n1 [7-Piperazin-1-yl-thieno[2,3-c] Pyridine (hydrochloride)]",scaled lipid accumulation score,[3],≤ 0
c1cc(N2CCNCC2)c2cnccc2c1 [8-piperazin-1-yl-Isoquinoline (hydrochloride)],scaled lipid accumulation score,[3],0.005
Oc1ccc2c3c1O[C@H]1c4oc5ccccc5c4C[C@@]4(O)[C@@H](C2)N(CC2CC2)CC[C@]314 [Naltriben mesylate],scaled lipid accumulation score,library stock concentration: 4.8 mM,0.403
Oc1ccc2c3c1O[C@H]1[C@@H](O)CC[C@@]4(O)[C@@H](C2)N(CC2CCC2)CC[C@]314 [Nalbuphine],scaled lipid accumulation score,[1],0.075
NC(N)=Nc1ccc2[nH]c3c(c2c1)C[C@@]1(O)[C@H]2Cc4ccc(O)c5c4[C@@]1(CCN2CC1CC1)[C@H]3O5 [Guanidinyl-naltrindole di-trifluoroacetate],scaled lipid accumulation score,[1],≤ -0.07
Oc1ccc2c3c1O[C@H]1[C@@H](O)CC[C@@]4(O)[C@@H](C2)N(CC2CCC2)CC[C@]314 [Nalbuphine hydrochloride],scaled lipid accumulation score,,≤ 0
same,scaled lipid accumulation score,library stock concentration: 5.1 mM,0.02
same,scaled lipid accumulation score,[1],≤ 0
CS(=O)(=O)O.Oc1ccc2c3c1O[C@H]1c4oc5ccccc5c4C[C@@]4(O)C(C2)N(CC2CC2)CCC314 (stereo not given in full) [Naltriben methanesulfonate],scaled lipid accumulation score,[1],1.11 (active)
NC(N)=Nc1ccc2[nH]c3c(c2c1)C[C@@]1(O)[C@H]2Cc4ccc(O)c5c4[C@@]1(CCN2CC1CC1)[C@H]3O5 [GNTI dihydrochloride],scaled lipid accumulation score,[1],≤ -0.006
CS(=O)(=O)O.Oc1ccc2c3c1O[C@H]1c4oc5ccccc5c4C[C@@]4(O)C(C2)N(CC2CC2)CC[C@]314 [Naltriben mesylate],scaled lipid accumulation score,[1],1.27 (active)
Oc1ccc2c3c1O[C@H]1c4c(c5ccccc5n4Cc4ccccc4)C[C@@]4(O)C(C2)N(CC2CC2)CC[C@]314 [N-Benzylnaltrindole hydrochloride],scaled lipid accumulation score,[1],0.77
NNCc1ccccc1 [Benzylhydrazine hydrochloride],scaled lipid accumulation score,[1],0.294
C[C@@H]1NCCc2cc(O)c(O)cc21 [Salsolinol hydrobromide],scaled lipid accumulation score,,≤ 0
C#CC(C)(O)CC (stereo not given),scaled lipid accumulation score,[1],≤ 0
Cc1nnc2n1-c1ccc(Cl)cc1C(c1ccccc1)=NC2 [Alprazolam],scaled lipid accumulation score,[1],≤ 0
Cc1ncc2n1-c1ccc(Cl)cc1C(c1ccccc1F)=NC2,scaled lipid accumulation score,[1],≤ 0
CCCCC/C=C\C=C\[C@H](CCCCCCCC(=O)O)OO,scaled lipid accumulation score,[2],≤ -0.021
C=C1[C@@H](O)[C@@H]2O[C@]3(CC[C@H](/C=C/[C@@H](C)[C@@H]4CC(C)=C[C@@]5(O[C@H](C[C@@](C)(O)C(=O)O)CC[C@H]5O)O4)O3)CC[C@H]2O[C@@H]1[C@@H](O)C[C@H](C)[C@H]1O[C@@]2(CCCCO2)CC[C@H]1C [Okadaic acid],scaled lipid accumulation score,library stock concentration: 600 uM,0.393
COC1=CC(=O)O[C@@H](/C=C/c2ccccc2)C1 (racemic) [Kavain (+/-)],scaled lipid accumulation score,library stock concentration: 21.7 mM,0.117
COC1=CC(=O)O[C@@H](/C=C/c2ccccc2)C1 [Kawain],scaled lipid accumulation score,,0.119

# — the supplement of paper PMC9135407
